From PubChem
Rows were chosen to be rich in hits. Some 2.8% of all compounds tested hit in one or more screens of this group.
DRD3 antagonist – antagonists of human D3 dopamine receptor; hit rate 2.5% among 360,000; P35462; D3R cells, DiscoveRx beta-arrestin luminescence, antagonist mode; active compounds read low; max response, negative = inhibition, %; in the data active = max response below about -50%; inconclusive = no clear call, values can overlap the other calls
Target sequence (P35462 whole entry, looked up): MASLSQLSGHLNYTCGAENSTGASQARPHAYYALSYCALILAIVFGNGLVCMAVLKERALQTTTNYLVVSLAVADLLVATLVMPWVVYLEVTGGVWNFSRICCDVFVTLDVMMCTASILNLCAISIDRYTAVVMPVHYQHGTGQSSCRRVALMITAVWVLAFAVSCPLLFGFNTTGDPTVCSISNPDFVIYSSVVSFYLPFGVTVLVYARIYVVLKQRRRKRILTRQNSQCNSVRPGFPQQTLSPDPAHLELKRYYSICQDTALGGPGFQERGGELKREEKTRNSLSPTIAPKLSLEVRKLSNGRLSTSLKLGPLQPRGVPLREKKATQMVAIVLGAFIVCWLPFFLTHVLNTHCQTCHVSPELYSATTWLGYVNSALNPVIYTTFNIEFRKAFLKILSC
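Cells plated overnight at 1500 cells/well, then exposed to library compounds with dopamine controls for 90 minutes at 37 degrees C. DiscoveRx reagent added for 30–60 minutes at room temperature; luminescence read, quantitative HTS format.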
B2AR arrestin – recruits beta-arrestin to the human beta2-adrenergic receptor; P07550; beta-arrestin recruitment to beta2AR, cell-based reporter; Potency, µM (series often up to 46.1 µM), usual class: activators; hit rate 0.02% among 330,000; AID 492947; active = well fitted activation curve with a large enough effect; inconclusive = small, poorly fitted or top-dose-only effect; also: nearly all actives have a fitted effect of over 65% in size
D3 ag – activates the human D3 dopamine receptor; P35462; max activation, %; D3R DiscoveRx beta-arrestin cells, luminescence, 90 min; AID 652048; hit rate 0.58% among 410,000; in the data active = max activation above about 30%
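Agonist-mode cell screen: cells plated at 1500/well and incubated overnight at 37 °C, then exposed to library compounds for 90 min at 37 °C. Detection reagent was added for 30–60 min at room temperature, and luminescence was read.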
Giardia killer – Giardia lamblia killing; Giardia lamblia trophozoite viability; hit rate 0.15% among 340,000; activity change, % at 7.66 µM, hits read low; in the data active = activity change below about -80%; inconclusive = between about -30% and that limit;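 also: parasites exposed to compound for two days anaerobically before the ATP read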
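Trophozoites 100 cells/well + cpd; 48 hrs, 37 deg C, anaerobic. ATPLite 1-Step added, 15-30 min RT, luminescence read (ATP-based viability).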
Of the large screens only hits and unclear results are named; the others gave an inactive call; ! = not confirmed by another sample.

CC(=O)c1cc(NC(=O)c2ccc(Cl)cc2)c(=O)oc1/C=C/N(C)C	DRD3 antagonist -71.8
CC1C(=O)Nc2ccc(S(=O)(=O)NCc3ccc(N(C)C)cc3)cc2NC1=O (stereo not drawn)	none (no result: DRD3 antagonist, B2AR arrestin, Giardia killer)
Cc1ccc2[nH]c(=O)c(CN(CCO)Cc3nnnn3Cc3ccccc3)cc2c1	none (no result: DRD3 antagonist, B2AR arrestin, D3 ag)
CC1=C(c2ccc(C)c(C)c2)S(=O)(=O)N=C1N1CCC(C(=O)NCc2ccc(C)o2)CC1	none (no result: DRD3 antagonist, B2AR arrestin, Giardia killer)
COc1cc(C(=O)NC2CCN(CC(=O)NC3CCCCC3)CC2)cc(OC)c1OC	none
COc1ccc(CN2C3CCC2CC(NC(=O)c2cc(OC)c(OC)c(OC)c2)C3)cc1 (stereo not drawn)	DRD3 antagonist -66
C=CCCN(Cc1ccc(OC)cc1)S(=O)(=O)c1ccccc1Br	none (no result: DRD3 antagonist, B2AR arrestin, D3 ag)
Cn1cc(CN2CCc3sccc3C2)c(-c2ccccc2F)n1	DRD3 antagonist -91
COc1cccc(NC(=O)CSc2nnc(NC(=O)C3CC3)s2)c1	DRD3 antagonist -57
O=c1[nH]c(=O)n([C@H]2C[C@H](O)[C@@H](CO)O2)cc1C(F)(F)F	D3 ag 90!, Giardia killer inconclusive
C=CCn1c(SCCC)nc2ccccc2c1=O	none (no result: DRD3 antagonist, B2AR arrestin, D3 ag)
CCc1ccccc1NC(=O)c1cc(S(=O)(=O)N2CCC(C)CC2)cn1C	D3 ag 62 (no result: DRD3 antagonist, B2AR arrestin, Giardia killer)
CCOc1ccc(NC(=O)c2cc(S(=O)(=O)N3CCC(C)CC3)cn2C)cc1	none (no result: DRD3 antagonist, B2AR arrestin, Giardia killer)
CCCN1CNc2c(c(=O)[nH]c(=S)n2CCc2cc(Cl)cc(Cl)c2)C1	none (no result: DRD3 antagonist, B2AR arrestin, D3 ag)
O=C1C(c2[nH]c3ccc(S(=O)(=O)O)cc3c2O)=Nc2ccc(S(=O)(=O)O)cc21	none (no result: DRD3 antagonist, B2AR arrestin, Giardia killer)
CCNC(=O)[C@@H]1CCCN1C(=O)[C@H](CCCN=C(N)N)NC(=O)[C@H](CC(C)C)NC(=O)[C@@H](Cc1c[nH]c2ccccc12)NC(=O)[C@H](Cc1ccc(O)cc1)NC(=O)[C@H](CO)NC(=O)[C@H](Cc1c[nH]c2ccccc12)NC(=O)[C@H](Cc1cnc[nH]1)NC(=O)[C@@H]1CCC(=O)N1	none (no result: DRD3 antagonist, B2AR arrestin, Giardia killer)
Cc1ccc(S(=O)(=O)N2CCN(CCNC(=O)C(=O)Nc3ccc(F)cc3)CC2)cc1	D3 ag 32
Cc1ccc(C)c(NC(=O)CN2CCN(C3CCCCC3)C(=O)C2=O)c1	none (no result: DRD3 antagonist, B2AR arrestin, Giardia killer)
CCCCN(C)Cc1cc(=O)oc2cc3c(cc12)CCCC3	DRD3 antagonist -91
COc1ccc2c(c1)c1nnc(SCCN3CCOCC3)nc1n2C	none (no result: DRD3 antagonist, B2AR arrestin, D3 ag)
COc1ccc(-c2nnc(NC(=O)c3ccc(S(=O)(=O)N4COCC4(C)C)cc3)o2)cc1	DRD3 antagonist -65
O=C(Nc1nnc(SCc2ccc(F)cc2)s1)c1ccccn1	DRD3 antagonist -66
C[Se]CC[C@H](N)C(=O)O	none (no result: DRD3 antagonist, B2AR arrestin, Giardia killer)
N/C(Cc1cccc2ccccc12)=N\OC(=O)Cc1cccs1	none
COc1ccc(C#Cc2c(C=O)n(C)c3ccccc23)cc1	none
O=C(CCCOc1ccccc1)Nc1nccs1	DRD3 antagonist -57
CSc1nc(Nc2ccc(C)cc2C)cc(-c2ccccc2)n1	D3 ag 33 (no result: DRD3 antagonist, B2AR arrestin, Giardia killer)
O=C(Nc1ccccc1C(=O)O)c1cccc(NC(=O)c2ccc(Br)o2)c1	none
O=C(Nc1ccn(CCCNCCN2CCOCC2)c(=O)n1)OCc1ccccc1	none (no result: B2AR arrestin)
COC(=O)C(NS(=O)(=O)c1ccc(NC(C)=O)cc1)C(C)C (stereo not drawn)	DRD3 antagonist -74
CCOc1ccc(OC(=O)c2cn(-c3cccc(OC)c3)c(=O)c3ccccc23)cc1	none (no result: DRD3 antagonist, B2AR arrestin, Giardia killer)
CCn1nc(C)c(CCN(C)C(=O)Nc2ccc(C)c(Cl)c2)c1C	none (no result: DRD3 antagonist, B2AR arrestin, Giardia killer)
CCCCc1ccc(NC(=O)CSc2nc3ccccc3nc2N2CCCCC2)cc1	none (no result: DRD3 antagonist, B2AR arrestin, Giardia killer)
CN(C)S(=O)(=O)c1cccc(CNCC2COc3ccccc3O2)c1 (stereo not drawn)	DRD3 antagonist inconclusive, D3 ag 31
COc1cccc(CNc2ccc(N3CCC(C)CC3)cc2)c1OC	DRD3 antagonist -64
CN(C(=O)c1cccc(NC(=O)Cc2ccc(NC(=O)C3CCN(C(=O)c4ccccc4)CC3)cc2)c1)C1CCC1	none (no result: B2AR arrestin)
Cc1cc(C)nc(SCCCNCc2ccc(Br)cc2)n1	DRD3 antagonist -95
O=C(NCCN1CCC(n2c(=O)[nH]c3ccccc32)CC1)c1ccncc1	DRD3 antagonist -107.0 (no result: B2AR arrestin, Giardia killer)
O=c1ccn(Cc2ccccc2)c(=O)n1Cc1ccccc1	DRD3 antagonist -50
Cc1ccc(NC(=O)CN2C(=O)CC(c3ccco3)Sc3ccccc32)cc1Cl (stereo not drawn)	none (no result: DRD3 antagonist, B2AR arrestin, Giardia killer)
COc1ccc(F)cc1S(=O)(=O)NCCc1c(C)[nH]c2c(Cl)cccc12	none (no result: DRD3 antagonist, B2AR arrestin, Giardia killer)
C=CCNC(=S)N/N=C(\C)c1ccccn1	DRD3 antagonist -90
COC(=O)CN1C(=O)C(C)(C)Oc2ccc(C(=O)NC3CCCC3)cc21	none
O=S(=O)(c1ccc(Cl)cc1)c1snnc1-c1ccccc1	DRD3 antagonist -64.3
CCCn1c(=O)c2ccccc2n2c(SCCOc3ccccc3F)nnc12	none
Cc1cc([N+](=O)[O-])ccc1-c1ccc(/C=N/NC(=O)c2ccc(Br)o2)o1	DRD3 antagonist -54
COCCNC(=O)C1CCCN(S(=O)(=O)c2ccc3c(ccn3C)c2)C1 (stereo not drawn)	none (no result: DRD3 antagonist, B2AR arrestin, Giardia killer)
CN1CCN(Cc2cc(Cl)c3cccnc3c2OC(=O)c2cccs2)CC1	none
CN(C)CCCCOc1ccccc1F	none
CC1CN(Cc2c(O)ccc3c(=O)c(-c4ccccc4)coc23)CC(C)O1 (stereo not drawn)	none
COc1ccccc1N1CCN(Cc2cnc3ccc(Cl)cn23)CC1	DRD3 antagonist -91
Cc1cccc(N2CCN(CC3CCCCC3)CC2)c1C	DRD3 antagonist -97
COCC(=O)Nc1nnc(-c2cccs2)s1	DRD3 antagonist -72
COc1ccc(SCC(Cc2ccccc2)N2CCN(CC(C)C)CCC2=O)cc1 (stereo not drawn)	none (no result: DRD3 antagonist, B2AR arrestin, D3 ag)
Cc1cccc(-c2nc3c4ccccc4nc(N4CCN(c5cc(C)ccc5C)CC4)n3n2)c1	none (no result: DRD3 antagonist, B2AR arrestin, Giardia killer)
Cc1cc(C)cc(N(C(=O)c2nsc(Cl)c2Cl)C(C(=O)NC2CCCC2)c2ccc(O)cc2)c1 (stereo not drawn)	none
CC(=O)N1CCOc2cc(S(=O)(=O)N(C)Cc3ccccc3)c(Cl)cc21	none (no result: DRD3 antagonist, B2AR arrestin, Giardia killer)
C(=C\c1ccccc1)/CN1CCN(C(CCc2ccccc2)c2nnnn2C2CCCCC2)CC1 (stereo not drawn)	DRD3 antagonist -59.0 (no result: B2AR arrestin, Giardia killer)
Cn1c(-c2cccc(Br)c2)cnc1NCc1cccnc1	DRD3 antagonist -60
Cc1ccc(Nc2c(F)cccc2Cl)c(CC(=O)O)c1	none (no result: DRD3 antagonist, B2AR arrestin, Giardia killer)
C[C@@H]1C[C@H]2[C@@H]3CCC4=CC(=O)C=C[C@]4(C)[C@@]3(F)[C@@H](O)C[C@]2(C)[C@@]1(O)C(=O)COC(=O)c1cccc(S(=O)(=O)O)c1	none (no result: DRD3 antagonist, B2AR arrestin, Giardia killer)
COc1cc(C(=O)NC(=S)Nc2ccc3c(c2)OCO3)cc(OC)c1OC	none
O=C(O)CCC(=O)N1CCN(c2cccc(Cl)c2)CC1	DRD3 antagonist -63
CC(=O)Nc1sc2c(c1CN1CCCC1)CCCC2	none
COc1cccc(NC(=O)CN(C)C(=O)c2cc(-c3ccco3)nc3ccccc23)c1	none
